Source: PubChem BioAssay
The list is not random: actives were taken first. Their share in the collection is about 19%.
DT40 TDP1 no CPT: qHTS for Inhibitors of human tyrosyl-DNA phosphodiesterase 1 (TDP1): qHTS in cells in absence of CPT; DT40 Tdp1-/- hTDP1 cells, no CPT, ATP luminescence, 48 h; Potency, µM (top dose mostly 46.2 µM), without a hit: at the top dose activity change, negative = growth inhibition, usual class: inhibitors; actives 15% (n = 420,000); further: potency means the concentration at half of the fitted maximal effect; on the % scale 0 is the no-effect control and ±100 the full control effect; nearly all actives have a fitted effect of over 55% in size
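Chicken DT40 Tdp1-/- cells stably complemented with human TDP1 were seeded at 400 cells/well with DMSO in place of 20 nM camptothecin. After compound pinning, cells grew at least 48 hr at 37 °C; viability read by CellTiter-Glo luminescence.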
SW480 rereplic: A quantitative high throughput screen for small molecules that induce DNA re-replication in SW480 colon adenocarcinoma cells; SW480 DNA re-replication, Hoechst DNA content imaging, 48 h; Potency, µM (series often up to 46.1 µM), for inactives: at the highest dose re-replication activation, most hits filed as activators; actives 1.8% (n = 340,000); AID 624297, 2012; further: potency means the concentration at half of the fitted maximal effect; % of control where 0% means no effect; nearly all actives have a fitted effect of over 55% in size
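Image-based read-out: total Hoechst fluorescence of nuclei (405 nm excitation, 500-530 nm emission), with hits raising the fraction of high-intensity nuclei. SW480 colon cells incubated 48 hr with compounds at 37 C.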
TDP1 cell CPT: qHTS for Inhibitors of human tyrosyl-DNA phosphodiesterase 1 (TDP1): qHTS in cells in presence of CPT. actives 12% (n = 420,000). AID 686979, 2013. chicken DT40 Tdp1-/-;hTDP1 cells + 20 nM CPT, ATP luminescence, 48 h. Potency, µM (highest dose often 46.2 µM), for the others: top-dose activity change, negative = growth inhibition, most hits filed as inhibitors; further: potency means the concentration at half of the fitted maximal effect; on the % scale 0 is the no-effect control and ±100 the full control effect; nearly all actives have a fitted effect of over 55% in size
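Chicken DT40 Tdp1-/- cells complemented with human TDP1, 400 cells/well, exposed to compounds plus 20 nM camptothecin for at least 48 h at 37 C; viability read as ATP content by CellTiter-Glo luminescence.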
IL1B secr inh: qHTS for Inhibitors of Inflammasome Signaling: IL-1-beta AlphaLISA Primary Screen. THP-1 LPS/ATP IL-1B secretion, AlphaLISA, 16 h; hits give low values. activity change, % at 57.5 µM. actives 4.7% (n = 360,000). AID 743279, 2014; in the data active means activity change below about -50%; inconclusive means mostly about -30% to -49%; further: on the % scale 0 is the no-effect control and ±100 the full control effect
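THP-1 cells pretreated 1 hr with compounds (up to 57.5 uM final), then stimulated with LPS (250 ng/mL final) plus ATP (1.25 mM final); secreted IL-1B measured by AlphaLISA after 16 hr, decreased signal indicating inhibition.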
Chronic BCR inh: qHTS Assay to Find Inhibitors of Chronic Active B-Cell Receptor Signaling; Potency, µM (top dose mostly 46.1 µM), for inactives: top-dose activity change, negative = inhibition, usual class: inhibitors; ABC-DLBCL IkBa-CBG/CBR reporter, luminescence ratio, 4 h; actives 0.05% (n = 340,000); active means well fitted inhibition curve with a large enough effect in the signal ratio, with a control signal flat, not every such curve was filed as active; inconclusive means small, poorly fitted or top-dose-only effect, or effect the other way, or a change in a side signal; the % refers to the signal ratio;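 further: potency means the concentration at half of the fitted maximal effect; plate controls were basal doxycycline-induced cells for no effect and cells given 10 µM MG132 for full effect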
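TMD8 human ABC-DLBCL cells with doxycycline-inducible IκBα–green luciferase fusion and unfused red luciferase, in 0.5% FBS medium; compounds up to 46 uM, 4 h at 37C. Green/red luminescence ratio, filter-overlap corrected, fitted to concentration-response curves.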
MCF10A rerep: A quantitative high throughput screen for small molecules that induce DNA re-replication in MCF 10a normal breast cells; MCF 10A DNA re-replication, Hoechst nuclear intensity, 48 h; actives 2.9% (n = 350,000); AID 624296, 2012; Potency, µM (series often up to 46.1 µM), without a hit: at the highest dose activity, positive = re-replication, usual class: activators; further: potency means the concentration at half of the fitted maximal effect; % of control where 0% means no effect; nearly all actives have a fitted effect of over 50% in size
The depositor's hits bear a star; ? = inconclusive; / = no result given; ! = a repeat was not active; [ ] = another dose, or the depositor's remark. Unless noted, the call rests on the fitted dose curve; in most records, active means well fitted curve in the direction sought with a large enough effect; inconclusive means small, poorly fitted or top-dose-only effect, or another doubt; inactive means no such curve, though single readings can be large; an effect the other way counts as inactive or inconclusive.

SMILES	DT40 TDP1 no CPT	SW480 rereplic	TDP1 cell CPT	IL1B secr inh	Chronic BCR inh	MCF10A rerep
Cn1nc([N+](=O)[O-])nc1Sc1ccc(Cl)cc1	?	-57.9%	?	10.2	-0.2%	-3.7%
CCOc1cc(/C=C(/C#N)c2nc3ccccc3[nH]2)ccc1OCc1ccc(C(=O)O)o1	?	-1.6%	-23.1%	-20.1	?	25.8%
N#CN1C2CCC1CC(O)(c1ccccc1)C2 (centres undefined)	-6.7%	/	-0.6%	13.3	/	/
CC1=C(/C=N/Nc2ccc([N+](=O)[O-])cc2[N+](=O)[O-])C(C)(C)CCC1	18.4µM*	2.0%	?	10.7	-3.4%	14.8%
Cc1ccc(-c2nc3ccccc3o2)cc1NC(=O)c1cccc2c(Cl)cccc12	-23.4%	/	?	/	/	/
CC(NC(=O)c1ccc(Br)cc1)c1ccc2c(c1)CCCC2 (centres undefined)	?	-6.8%	?	?	9.4%	14.6%
CN(CC(=O)Nc1cccc(F)c1)C(=O)c1ccc(S(=O)(=O)N2CCCC2)cc1	-13.8%	3.5%	-2.0%	3.8	4.7%	-0.4%
O=C(CC1C(=O)NCCN1Cc1cccc(Oc2ccccc2)c1)NCCc1cnccn1 (centres undefined)	-23.7%	3.26µM*	-9.7%	?	-2.9%	3.6%
COc1cc(C2C(C#N)=C(N)N(c3cccnc3)C3=C2C(=O)CCC3)ccc1O (centres undefined)	-0.8%	-5.4%	-0.6%	-59.1*	-9.7%	2.3%
CCSc1nc2c([nH]c3ccccc32)c(=O)n1CC	-19.3%	/	3.0%	/	-6.5%	/
CCOc1ccc(CN(C(=O)c2cc(=O)c3cc(C)cc(C)c3o2)C2CCS(=O)(=O)C2)cc1 (centres undefined)	?	-17.0%	?	-7.3	0.1%	4.5%
CCOc1ccc(C(=O)c2cn(CC(=O)Nc3ccc(Cl)cc3)c3cc4c(cc3c2=O)OCCO4)cc1	6.51µM*	/	?	/	/	/
Cc1nc(N2CCCC2)c2nnn(Cc3ccccc3Cl)c2n1	25.9µM*	-22.2%	13µM*	3.6	-1.4%	-4.7%
Cc1ccc(/C=N\NC(=O)COc2ccc(C)cc2[N+](=O)[O-])cc1	?	-12.3%	?	-20.7	1.7%	6.9%
CCc1ccc(Nc2n[n+](-c3ccccc3)c(-c3ccc(OCc4ccccc4)cc3)s2)cc1	5.17µM*	3.2%	4.61µM*	3.2	?	-15.8%
CCOC(=O)c1sc(N2C(=O)C(O)=C(C(=O)c3ccco3)C2c2ccc([N+](=O)[O-])cc2)nc1C (centres undefined)	-3.7%	4.2%	16.2%	133.5	/	?
CCOC(=O)Cn1cc(C#N)c2ccccc21	-3.0%	-11.6%	-0.5%	-7.9	-3.5%	-1.0%
CSc1nsc(SCC(=O)N2CCCc3ccccc32)n1	29.1µM*	2.9%	?	-5.9	-1.4%	-1.6%
Cc1oc(-c2cccs2)nc1CN1CCC(CO)(CCOc2ccccc2)CC1	?	?	?	-82.7*	?	?
O=C(CN1CCN(S(=O)(=O)c2cccc(F)c2)CC1)Nc1ccnn1C1CCCC1	-11.2%	?	-26.0%	0.0	11.1%	27.4%
CC(SC(C)C(=O)NN=Cc1cccc(Cl)c1)C(=O)NN=Cc1cccc(Cl)c1 (centres undefined)	16.4µM*	9.2µM*	?	17.9	/	4.11µM*
CN(Cc1cccnc1)Cc1cn(C)nc1-c1cccc(Cl)c1	15.8µM*!	2.5%	?	0.0	-0.1%	5.5%
COc1ccc(CNC(=O)c2ccc(-c3c(C)noc3C)c3ccoc23)cc1OC	?	/	?	86.6	/	/
O=C1OC(=O)c2cc([N+](=O)[O-])ccc21	-1.8%	-21.6%	3.2%	-53.6*	-2.2%	-17.0%
Cc1ccc(N2CCN(C(=O)c3c(C)oc4ncnc(N5CCCCC5)c34)CC2)c(C)c1	7.31µM*	/	16.4µM*	/	/	/
SMILES	DT40 TDP1 no CPT	SW480 rereplic	TDP1 cell CPT	IL1B secr inh	Chronic BCR inh	MCF10A rerep
CNc1nc(SCc2ccccc2Cl)nc2c1CCCC2	?	-0.1%[9.22 µM]	?	-18.4	?	18.4µM*
Cc1ccc([N+](=O)[O-])cc1NC(=O)CN(c1ccccc1)S(=O)(=O)N(C)C	-27.4%	/	0.8%	/	/	/
O=C(C[n+]1cccc(C(=O)Nc2ccccc2)c1)c1ccc(Cl)cc1	16.4µM*	/	?	?	/	/
COc1ccccc1NC(=O)CCc1nnc2ccc(N3CCN(C)CC3)nn12	17.9%	23.9%	-12.8%	-8.1	-2.2%	0.1%
CN(Cc1cn(C)nc1-c1cccc(Cl)c1)Cc1nccn1C	?	-12.9%	?	-1.4	-1.5%	-1.4%
COc1ccc(C(=O)N2CCC3(CCCN(C(=O)Nc4cccc(F)c4)C3)CC2)cc1	-15.9%	/	9.8%	/	/	/
CCCCCCCOC(=O)C[N+](C)(C)CCOC1CC2CCC1(C)C2(C)C (centres undefined)	1.64µM*	?	1.46µM*	-99.6*	?	?
CCOc1cc(CN2CCN(c3cccc(C(F)(F)F)c3)CC2)ccc1OC	16.4µM*	-2.6%	?	-56.3*	?	-3.3%
CCC(C)C(=O)OC1CCC=C2C=CC(C)C(CCC3CC(O)CC(=O)O3)C21 (centres undefined)	23.1µM*	?	?	67.5	/	21.1%
O=C(CSc1nc2ccccc2n1CC(=O)N1CCCC1)N1CCN(C(=O)c2ccco2)CC1	-12.9%	23.6%	?	?	-10.7%	-51.3%
Cn1c(SCC(=O)Nc2ccc3c(c2)n(C)c(=O)n3C)nnc1-c1ccncc1	0.8%	-1.7%	-2.1%	-18.0	0.5%	7.5%
COc1cc(/C=C(/C#N)c2nc3ccccc3[nH]2)ccc1OCC(=O)Nc1ccccc1C	6.51µM*	26.6%	3.26µM*	7.2	-8.9%	18.4µM*
O=C(/C=C/c1ccco1)Nc1ccc(N2CCCC2)cc1	-9.6%	-35.5%	-0.2%	-1.8	?	-4.3%
CN(C[C@H](Cc1ccccc1)N(C[C@H](Cc1cccc2ccccc12)N(CCc1ccccc1)N=O)N=O)N=O	?	-1.3%	?	22.5	-0.5%	-6.0%
Cc1ccc(Cl)cc1NC(=S)NCc1cccn1C	18.4µM*	-0.1%	?	-7.8	2.8%	-7.5%
CC(=O)c1ccc(OC(C)C(=O)NCC2(N3CCOCC3)CCCCC2)cc1 (centres undefined)	?	0.4%	?	21.9	-4.4%	-0.3%
Cc1cc(NS(=O)(=O)c2ccc(NC(=O)COc3ccc(Br)cc3)cc2)nc(C)n1	?	?	14.6µM*	23.6	0.5%	18.4µM*
COc1ccc(CCN(C)CCCN2CCc3cc(OC)c(OC)cc3CC2=O)cc1OC	-19.7%	-1.7%	1.1%	/	/	-1.2%
Cc1[nH]c2ccccc2c1C(=O)CN1CCN(C/C=C/c2ccccc2)CC1	18.4µM*	4.3%	?	?	-3.1%	?
CCCCOc1ccc(CSC(=N)N)cc1Cl	18.4µM*	?	14.6µM*	-101.1*	?	?
